From PubChem
Compounds with a hit are over-represented: about 5.2% of the library has one in this group of screens.
Tau fluor cs = Counterscreen qHTS for Inhibitors of Tau Fibril Formation, Fluorescence Polarization; tau K18 P301L Alexa594 fluorescence, heparin fibrillization; Potency, µM (titrated, usually from 57.7 µM), for inactives: top-dose activity change, negative = decrease; hit rate 0.93% among 280,000; AID 1463, 2008; note: potency is the fitted concentration of half-maximal effect; nearly all actives have a fitted effect of over 55% in size
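Human K18 P301L tau (15 uM unlabeled plus 0.24 uM Alexa 594-labeled, final) in 100 mM sodium acetate pH 7 was mixed with compound and 20 uM heparin and incubated 6 hr at 37 C.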
Sfp inh = qHTS Assay for Inhibitors of Bacillus subtilis Sfp phosphopantetheinyl transferase (PPTase) | 4'-phosphopantetheinyl transferase ffp (Bacillus subtilis), Q9F4F7 | Biochemical Sfp PPTase activity, qHTS | Potency, µM, for inactives: largest response in the series, negative = inhibition, most hits filed as inhibitors | hit rate 3.5% among 310,000 | AID 1490, 2009;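 note: the enzyme is Sfp with the accession as filed and its product quenches rhodamine fluorescence; potency is the fitted concentration of half-maximal effect; 0% = enzyme reaction without inhibitor and -100% = no enzyme wells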
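After 15 min at room temperature with compound, 15 nM Sfp received 5 uM rhodamine-CoA plus 12.5 uM BHQ-2-ybbR (50 mM Hepes pH 7.6, 10 mM MgCl2). Rate came from the fluorescence difference over 30 min, ex 525/em 598 nm.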
Tau fibril FP = qHTS for Inhibitors of Tau Fibril Formation, Fluorescence Polarization. Microtubule-associated protein tau (Homo sapiens), P10636. K18 P301L tau heparin fibrillization, Alexa594 FP, 6 h. Potency, µM (titrated, usually from 57.7 µM), inactives show at the highest dose activity, negative = inhibition, most hits filed as inhibitors. hit rate 0.39% among 280,000. AID 1468, 2008; note: potency is the fitted concentration of half-maximal effect; nearly all actives have a fitted effect of over 55% in size
Target sequence (P10636 561-689 P618L limits assumed): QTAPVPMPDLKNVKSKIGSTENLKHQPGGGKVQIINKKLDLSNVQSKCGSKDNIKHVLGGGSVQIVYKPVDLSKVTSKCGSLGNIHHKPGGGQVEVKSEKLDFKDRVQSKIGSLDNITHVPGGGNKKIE
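Heparin (20 uM) drove fibril formation of recombinant tau K18 P301L, 15 uM unlabeled with 0.24 uM Alexa 594 label, for 6 hr at 37 C in 100 mM sodium acetate pH 7. Fluorescence polarization (555/632 nm) read 1 hr after 30 uM ThT.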
Tau ThT inhib = qHTS for Inhibitors of Tau Fibril Formation, Thioflavin T Binding. AID 1460, 2008. hit rate 2.1% among 270,000. recombinant tau K18 P301L (four-repeat tau fragment), heparin-induced fibrillization, ThT fluorescence. Potency, µM (titrated, usually from 57.4 µM), for the others: at the highest dose activity, negative = inhibition, actives largely listed as inhibitors; note: potency is the fitted concentration of half-maximal effect; nearly all actives have a fitted effect of over 55% in size
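Heparin-induced fibrillization of the P301L-mutant K18 repeat-domain fragment of human tau was followed by ThT binding in quantitative high-throughput format.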
Coupling enz = qHTS Assay for Inhibitors of Fructose-1,6-bisphosphate Aldolase from Giardia Lamblia: Coupling assay counterscreen; hit rate 0.67% among 290,000; activity change, negative = inhibition, % at 58.2 µM, hits read low; coupling enzyme system counterscreen, AmpLite Red fluorescence; AID 2472, 2010; in the data active = activity change below about -30%
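Counterscreen lacking aldolase: glyceraldehyde-3-phosphate coupling-enzyme reagent preincubated 10 min at RT with compound (at 57.5 uM final), then substrate/coupling system with AmpLite Red added; fluorescence read at 525/598 nm after 20 min RT.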
Sfp PPTase conf = Confirmation qHTS Assay for Inhibitors of Bacillus subtilis Sfp phosphopantetheinyl transferase (PPTase); AID 2701, 2010; hit rate 79% among 380; Sfp PPTase enzymatic assay, qHTS titration; Potency, µM (series often up to 114 µM), for the others: top-dose activity change, negative = inhibition, hits mostly inhibitors; shares compounds with Sfp inh;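 note: potency is the fitted concentration of half-maximal effect; plate controls were uninhibited Sfp reaction for no effect and no enzyme control for full effect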
Target sequence (Q9F4F7 whole entry, looked up): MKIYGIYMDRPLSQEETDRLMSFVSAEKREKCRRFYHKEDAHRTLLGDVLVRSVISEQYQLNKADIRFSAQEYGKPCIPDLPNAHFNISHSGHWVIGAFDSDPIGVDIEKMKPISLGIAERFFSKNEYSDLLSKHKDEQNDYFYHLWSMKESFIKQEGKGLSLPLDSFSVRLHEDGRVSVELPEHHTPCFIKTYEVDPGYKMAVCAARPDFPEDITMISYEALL
Sfp PPTase gel = Gel-Based Assay for Inhibitors of Bacillus subtilis Sfp phosphopantetheinyl transferase (PPTase); shares compounds with Sfp inh; purified Sfp, gel-based phosphopantetheinylation read-out; Potency, µM, usual class: inhibitors; hit rate 20% among 210; AID 2707, 2010;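 active = potency below 100 µM; inconclusive = dose-dependent response but potency above 100 µM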;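 note: band intensities scaled against SCH202676 control wells before curve fitting; potency is an IC50 for inhibitors of Sfp transfer activity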
Numbers without * were called inactive; i = inactive; ? = inconclusive; · = no result given; ! = repeats disagree; [ ] = dose if it differs, or a comment. Unless noted, calls come from the whole dose curve; as a rule, active = well fitted curve in the direction sought with a large enough effect; inconclusive = small, poorly fitted or top-dose-only effect, or another doubt; inactive = no such curve, though single readings can be large; an effect the other way counts as inactive or inconclusive. Unless noted, % is set by controls: 0 for no effect and ±100 for the full control effect.

SMILES	Tau fluor cs	Sfp inh	Tau fibril FP	Tau ThT inhib	Coupling enz	others
CC1=C(C(=O)O)N2C(=O)[C@@H](NC(=O)CCCC(=O)O)[C@H]2SC1	3.4%	5.01µM*	0.6%	-3.2%	1.5
O=C1NC(=S)N(c2ccc(F)cc2)C(=O)/C1=C\c1ccoc1	-20.6%	20µM*	?	17.8µM*	-6.6
CC(=O)N1CCN(CC(=O)Nc2ccc(C#N)c(Cl)c2)CC1	-4.1%	8.8%	-10.4%	-2.7%	3.6
Nc1ccnn1C1CCNCC1	-9.4%	17.8µM*	-3.9%	?	-0.5	Sfp PPTase conf=?;Sfp PPTase gel=i
Cc1nn(Cc2ccccc2)c(C)c1C=C1C(=O)NC(=S)NC1=O	0.6%	-96.9%	-4.9%	?	5.4
Nc1nc(/C(=C/CC(=O)O)C(=O)NC2C(=O)N3C(C(=O)O)=CCSC23)cs1 (centres undefined)	-17.6%	56.2µM*	?	-22.1%	0.8	Sfp PPTase conf=41.8µM*;Sfp PPTase gel=?
CN1/C(=C\C=C2C(=O)NC(=O)NC2=O)C(C)(C)c2ccccc21	-7.0%	10.0%	-3.3%	?	-1.2
C[C@]12CC[C@@H]3c4ccc(O)c(O)c4CC[C@H]3[C@@H]1CC[C@@H]2O	?	3.16µM*	?	14.1µM*	-47.4*	Sfp PPTase conf=6.63µM*;Sfp PPTase gel=2.06µM*
CN1c2ccc([N+](=O)[O-])cc2CC2(C(=O)NC(=O)N(c3ccc(Br)cc3)C2=O)C1c1ccccc1 (centres undefined)	-14.2%	13.7%	-1.0%	15.8µM*	-3.8
O=C1NC(=O)c2c1c1c3ccccc3n3c1c1c2c2ccccc2n1C1CCC3O1	·	1.6%	·	·	2.4
CCCN1CCCC2Cc3[nH]ncc3CC21 (centres undefined)	-2.2%	2.0%	5.7%	-3.6%	·
c1ccc(CN2CCC3(CCNCC3)CC2)cc1	·	-11.7%	·	·	3.0
COc1cc(N2CCOCC2)ccc1/C=C1\C(=O)NC(=O)N(Cc2cccs2)C1=O	-13.7%	0.8%	-1.3%	?	3.5
N#CC(C#N)=NNc1ccc(S(N)(=O)=O)cc1	-27.1%	4.0%	-8.7%	10µM*	7.3
O=C(Nc1ccc2nc(SCC(=O)N3CCOCC3)sc2c1)c1ccc(Cl)cc1	-25.1%	·	?	6.7%	·
O=C(O)CC1OCC=C2CN3CCC45c6ccccc6NC4C1C2CC35 (centres undefined)	-5.1%	13.8%	-0.2%	-2.8%	-0.1
COc1ccc(N2C(=O)NC(=O)/C(=C/c3cccc(OC(=O)c4cccs4)c3)C2=O)cc1Cl	-19.9%	?	?	?	7.6
CC(=O)C1(c2ccccc2)CCN(C(=O)C2CCC(=O)N(CCc3cccc(F)c3)C2)CC1 (centres undefined)	·	18.7%	·	·	-0.4
C=C(C)[C@H]1CN[C@H](C(=O)O)[C@H]1CC(=O)O	-1.4%	39.8µM*!	0.6%	-3.0%	0.9	Sfp PPTase conf=11.8%;Sfp PPTase gel=i
COC(=O)[C@H]1[C@H](c2ccccc2)C(=O)[C@@]2(O)c3ccccc3O[C@@]12c1ccccc1	-20.2%[11.6 µM]	10.6%	-14.7%[11.6 µM]	-10.2%[11.5 µM]	0.4
CC(C)CCn1c(N)c(C(=O)NCc2cccs2)c2nc3ccccc3nc21	?	1.3%	?	-15.9%	-20.5
Cc1ccccc1CN1CCNCC1	-7.8%	0.5%	-4.2%	0.1%	1.0
Cc1ccccc1-n1c(/C=C/c2c(C)[nH]c3ccccc23)nc2ccccc2c1=O	3.98µM*[quencher]	·	?	?	·
NC(=O)c1ncn(C2OC(CO)C(O)C2O)n1 (centres undefined)	-0.6%	56.2µM*	-3.8%	3.5%	3.0	Sfp PPTase conf=83.5µM*;Sfp PPTase gel=55.6µM*
COC(=O)/C=C/C(=O)N[C@@H]1CC[C@@]2(O)[C@H]3Cc4ccc(O)c5c4[C@@]2(CCN3CC2CC2)[C@H]1O5	3.2%	-2.6%	1.3%	4.6%	·
SMILES	Tau fluor cs	Sfp inh	Tau fibril FP	Tau ThT inhib	Coupling enz	others
O=c1[nH]c2ccccc2n1C1CCN(CCCC(c2ccc(F)cc2)c2ccc(F)cc2)CC1	?	44.7µM*!	-8.0%	?	-3.5	Sfp PPTase conf=41.8µM*;Sfp PPTase gel=?
Clc1ccc(COC(Cn2ccnc2)c2ccc(Cl)cc2Cl)cc1 (centres undefined)	-21.2%	56.2µM*!	-4.1%	?	-1.3	Sfp PPTase conf=?;Sfp PPTase gel=i
O=C1NC(=S)N(c2ccc(Cl)cc2)C(=O)/C1=C/N1CCN(C(=O)c2ccco2)CC1	-25.4%	44.7µM*	?	-7.2%	1.1
CCOC(=O)c1c(/N=C/c2c(O)n(-c3ccccc3F)c(=S)[nH]c2=O)sc2c1CCCC2	-16.3%	12.6µM*	?	22.4µM*	-49.0*	Sfp PPTase conf=18.7µM*
C#CC[N+]1(C)[C@@H]2CC[C@H]1CC(OC(=O)C(CO)c1ccccc1)C2 (some centres undefined)	·	0.7%	·	·	6.4
CC(=O)O[C@H]1C[C@H](O[C@H]2[C@@H](O)CC(O[C@H]3[C@@H](O)C[C@H](O[C@H]4CC[C@@]5(C)[C@H](CC[C@@H]6[C@@H]5CC[C@]5(C)[C@@H](C7=CC(=O)OC7)CC[C@]65O)C4)O[C@@H]3C)O[C@@H]2C)O[C@H](C)[C@H]1O[C@@H]1O[C@H](CO)[C@@H](O)[C@H](O)[C@H]1O (some centres undefined)	·	11.1%	·	·	·
O=C1C=CC[C@@H]2[C@H]3CCCN4CCC[C@@H](CN12)[C@@H]34	0.1%	-7.2%	-3.7%	-4.0%	-0.2
CC(C)CCNC(=O)CNC(=O)[C@@H](C)NC(=O)[C@@H](N)Cc1ccc(O)cc1	·	2.1%	·	·	1.1
C[C@]12CC[C@@H]3c4cc(O)c(O)cc4CC[C@H]3[C@@H]1CC[C@@H]2O	?	3.98µM*	-14.7%	?	-21.6	Sfp PPTase conf=21µM*;Sfp PPTase gel=6.17µM*
CNC(C)[C@@H](O)c1ccc(O)cc1 (some centres undefined)	·	-1.5%	·	·	·
CCC1C2CC3C4N(C)c5ccccc5[C@]45CC(C2C5O)N3C1O (some centres undefined)	-11.5%	10.3%	-6.8%	-9.7%	1.7
CN(C)c1ccc(/C=C2\C(=O)NC(=O)N(Cc3ccc(F)cc3)C2=O)cc1	-6.6%	-17.5%	-13.3%	·	1.5
O=C1NC(=O)N(Cc2ccc(F)cc2)C(=O)/C1=C/c1cccs1	-19.7%	44.7µM*	?	?	5.1
O=C=NCCCCN=C=O	·	7.7%	·	·	3.7
CCOC(=O)[C@]1(C#N)[C@@H]2C=CC(C(C)=O)=CN2[C@@H](C(N)=O)[C@@H]1c1ccsc1	-25.8%	39.8µM*	?	31.6µM*	-29.6	Sfp PPTase conf=?;Sfp PPTase gel=?
COC(=O)[C@]1(C)CC[C@@]2(C)CC[C@@]3(C)C4=CC=C5C(=CC(=O)C(O)=C5C)[C@@]4(C)CC[C@@]3(C)C2C1 (some centres undefined)	?	-85.0%	?	28.2µM*	-2.8
